Compound activity (PubChem BioAssay)
The sample as a whole holds a higher share of hits than the screen did.
KDM5B inhibitor = inhibitors of human KDM5B histone demethylase; 2.6% of 220,000 active; KDM5B demethylase, FDH-coupled NADH fluorescence (FDH is formaldehyde dehydrogenase); Q9UGL1; AID 1347165; Potency, µM (top dose mostly 57.7 µM), actives largely listed as inhibitors; active means well fitted inhibition curve with a large enough effect; further: nearly all actives have a fitted effect of over 70% in size
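Coupled FDH/NAD⁺ fluorescence readout. KDM5BΔAP 200 nM final; compound titration, 10 min RT preincubation; substrate mix 12.5 µM H3K4me3, 25 µM 2-OG, 50 µM Fe(II), 100 µM ascorbate, 0.25 mM NAD⁺, 0.25 U/mL FDH; ΔRFU over 30 min.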
A number is an active result; n = inactive.

SMILES	KDM5B inhibitor
COc1ccccc1NC(=O)c1cc(=O)c2cc(C)c(C)cc2o1	n
O=C1Nc2ccccc2C12CCN(Cc1ccc(F)cc1)C2 (stereo not drawn)	n
O=C(C[C@@H]1O[C@H](CNCc2ccc(F)cc2)[C@@H](O)[C@H]1O)NCc1cccnc1	n
COc1cc(CNC(c2ccccc2)c2ccccc2)cc(OC)c1	n
CN1Cc2cccn2CC1CNC(=O)c1ccoc1 (stereo not drawn)	28µM
Cc1ccc(C)c(-c2cc3c(=O)n(CCNC(=O)c4ccc(C#N)cc4)ccn3n2)c1	n
C[C@]1(CO)[C@H]2Cc3sc(NC(=O)c4c(F)cccc4F)nc3[C@@H](CC(=O)O)[C@]2(C)CC[C@H]1O	n
CC(=O)Nc1ccc(OCC(=O)N2CCc3ccccc3C2)cc1	n
CN(CC1CC1)C(=O)c1cc(-c2ccccc2Cl)nc2ccccc12	n
O=C1CC(c2noc(-c3ccoc3)n2)CN1C1CCCCC1 (stereo not drawn)	n
CN(C)C[C@@H]1CN(c2ccccn2)C[C@H]1NC(=O)c1ccc2c(c1)OCO2	28.2µM
OCCOc1ccccc1CN1CCCC(N2CCN(c3ccccc3)CC2)C1 (stereo not drawn)	n
CCc1noc(-c2cccn3c(CNC(=O)Cc4ccc(F)cc4)nnc23)n1	28.2µM
COCCN1CCOc2nc(-c3cccc(OC(F)(F)F)c3)ncc2C1=O	n
Cc1[nH]c2c(Cl)cccc2c1C	n
CN(C)C(=O)c1ccnc(-c2nnc3ccc(NCCN4CCOCC4)nn23)c1	35.5µM
COCC(=O)NC1CCCCCC1	n
O=C(NCCc1ccccc1)c1ccc2c(c1)OCO2	n
O=C(Nc1oc2ccccc2c(=O)c1-c1ccccc1)c1ccccc1	n
O=C(Cc1ccc(-c2ccccc2)cc1)NCCc1ccccn1	n
CC(C)n1nc(C(=O)OCC(=O)Nc2ccc(S(=O)(=O)N(C)C)cc2)c2ccccc2c1=O	n
CC(C)CCN1CCNC(=O)C1CC(=O)N(Cc1cnn(C)c1)C1CC1 (stereo not drawn)	16µM
Cc1ccc(-c2cc(=O)c3cc(NC(=O)c4ccco4)ccc3o2)cc1	n
CN(C(=O)CCc1ncc(-c2ccccc2)o1)C1CCS(=O)(=O)C1 (stereo not drawn)	n
O=C(Cc1ccc(Cl)cc1)NC1CCN(c2cc(-c3cccs3)[nH]n2)C1 (stereo not drawn)	8.9µM
SMILES	KDM5B inhibitor
CCc1sc(C(=O)Nc2sc(C)c(C)c2C#N)cc1Br	n
O=C(CCNc1c(-c2cccc(F)c2)nc2cnccn12)NCc1ccccc1F	28µM
O=C(Cc1cccc(C(F)(F)F)c1)NC1CCN(Cc2ccccc2)CC1	n
Cc1noc(CSc2ccccc2C(=O)N2CC=C(c3ccccc3)CC2)n1	n
C=CCNc1nc(-c2cccnc2)nc2ccccc12	n
CC(C)NC(=O)c1nc(-c2ccc(Cl)cc2)c2ccccn12	89.1µM
Cn1cccc1C(=O)N1C[C@@H](COCC2CC2)[C@H](c2ccccn2)C1	n
CCc1noc(-c2ccn3c(CNC(=O)c4ccc(N(CC)CC)cc4)nnc3c2)n1	n
O=C(O)c1cc(-c2ccc(Cl)c(Cl)c2)nc2ccccc12	n
Fc1ccc(OCc2ncc(-c3ccccc3)o2)c(Br)c1	n
COc1ccc2nc(C(=O)Nc3ccccc3OC)ccc2c1	n
Cc1cc(Br)ccc1-c1ccc(C=O)o1	n
COc1ccc(-c2cc(-c3nc(-c4ccccc4)no3)[nH]n2)c(OC)c1	n
Cc1nc(-c2ccccc2OC2CN(C(=O)c3cccc4[nH]ccc34)C2)no1	28µM
COc1ccc(OC)c(C2CCCN2CC(=O)N(C)c2ccccc2)c1 (stereo not drawn)	n
c1cncc(COc2cc3c(cn2)NCCN(CC2CCCCC2)C3)c1	25µM
O=C(NCCNCc1c[nH]c2ccccc12)c1cccs1	n
CNC(=O)c1cc(-c2cnc(OC)nc2)cc2c1OCCN2Cc1cccnc1	n
COC(=O)C1(NC(=O)c2ccc(OC)c(OC)c2)CCCCC1	n
CCCC1C(c2ccc(Cl)cc2)NC(c2ccc(Cl)cc2)C(C)C1(O)CCC (stereo not drawn)	n
Cc1nc(N2CCCC2)ncc1C(=O)Nc1ccc(OC(F)(F)F)cc1	n
Cc1cc(NC(=O)C2CC2)sc1C(=O)NC(C)c1ccccc1Br (stereo not drawn)	n
CCCCC(=O)Nc1cc(C(=O)OCc2cc(=O)n3oc(C)cc3n2)ccc1OC	n
COc1ccc(C(=O)N2CCc3nc(C(C)C)nc(-c4ccc(OC)cc4)c3C2)cc1	n
CNC(=O)c1cc[nH]c1C1CCCN(C(=O)Cc2cccnc2)C1 (stereo not drawn)	n
SMILES	KDM5B inhibitor
O=C1NCCCCCCN(C(=O)NC2CCCCC2)[C@H]2C[C@H](C(=O)N3CCc4ccccc4C3)C[C@@H]12	n
Cc1ccccc1C(=O)N1CC2(Cc3ccccc3N([S+](C)(=O)[O-])C2)C1	25µM
CCN(C(=O)c1cccc(C(F)(F)F)c1)C1CC1	n
O=C(NC1CC1)C1(c2ccc(Br)cc2)CCCC1	n
CCc1ccc(N2CC(c3noc(-c4ccc(OC)cc4OC)n3)CC2=O)cc1 (stereo not drawn)	31.6µM
O=C(Nc1ccc2oc(-c3cccc(Cl)c3)nc2c1)c1ccccc1	n
CC(C)c1ccc(-c2nonc2NC(=O)c2cc(=O)c3cc(Br)ccc3o2)cc1	n
COc1ccccc1C(=O)Nc1ccnn1C1CCN(c2cnccn2)CC1	28µM
COc1cccc(Nc2ccc3c(n2)C(C)(C(=O)NCCc2cnc[nH]2)CN(C)C3)c1 (stereo not drawn)	39.8µM
Cc1cccc(C(=O)N2CCC(Oc3cccnc3)C2)c1 (stereo not drawn)	n
Cc1ccc(N2CC(c3noc(-c4ccc5c(c4)OCO5)n3)CC2=O)cc1 (stereo not drawn)	32µM
Cc1ccc(C(CNC(=O)c2cc(-c3ccccc3)on2)N2CCN(C)CC2)o1 (stereo not drawn)	n
Nc1nc(Nc2ccc(Br)cc2)sc1C(=O)c1cccc(Br)c1	n
CCCCn1c(CN2CCN(C(=O)c3ccco3)CC2)nc2c1c(=O)[nH]c(=O)n2Cc1ccccc1	n
O=C(CCCc1nc(-c2cccs2)no1)NCc1cccnc1-n1cncn1	n
CCc1nc2ccc(C(=O)Nc3ccccn3)cc2nc1CC	n
Cc1nnc2n1CCC(NC(=O)c1ccoc1)CC2 (stereo not drawn)	n
CC1(COCC2CC2)COc2ccc(C(=O)Nc3ccc4[nH]ccc4c3)cc2N1 (stereo not drawn)	n
Cc1cc(C(=O)N[C@H]2[C@H](O)[C@H](O)C[C@@H]2c2ccccc2)c(C(F)(F)F)o1	n
CC(=O)Nc1ccc(S(=O)(=O)N2C[C@@H]3C[C@H](C2)c2ccc(-c4ccccc4C)c(=O)n2C3)cc1	25µM
COCCn1cc2c3c(cccc31)CN(C(=O)COc1cccc(C)c1)CC2	32µM
